# Data reported in PubChem BioAssay (Tox21).
# “And” between values parts separate entries of the source, which are not always exact repeats. Identical values can stand only once. Inconclusive results are not listed. A call without a number means that no potency is given here. The source made the active and inactive calls. Unless noted, calls come from the whole dose curve; as a rule, active = well fitted curve in the direction sought with a large enough effect in the repeat runs; inconclusive = weak or mixed curves; inactive = no such curve, though single readings can be large; an effect the other way counts as inactive or inconclusive.
# Tests used:
# [1] = target: Estrogen receptor beta (Homo sapiens) (UniProt Q92731); test: qHTS assay to identify small molecule agonists of the estrogen receptor beta (ER-beta) signaling pathway (AID 1259377; active = well fitted activation curve with a large enough effect in the signal ratio in the repeat runs, not every such curve was filed as active; the % refers to the signal ratio)
# Sequence of Estrogen receptor beta (Homo sapiens) (Q92731 whole entry, looked up): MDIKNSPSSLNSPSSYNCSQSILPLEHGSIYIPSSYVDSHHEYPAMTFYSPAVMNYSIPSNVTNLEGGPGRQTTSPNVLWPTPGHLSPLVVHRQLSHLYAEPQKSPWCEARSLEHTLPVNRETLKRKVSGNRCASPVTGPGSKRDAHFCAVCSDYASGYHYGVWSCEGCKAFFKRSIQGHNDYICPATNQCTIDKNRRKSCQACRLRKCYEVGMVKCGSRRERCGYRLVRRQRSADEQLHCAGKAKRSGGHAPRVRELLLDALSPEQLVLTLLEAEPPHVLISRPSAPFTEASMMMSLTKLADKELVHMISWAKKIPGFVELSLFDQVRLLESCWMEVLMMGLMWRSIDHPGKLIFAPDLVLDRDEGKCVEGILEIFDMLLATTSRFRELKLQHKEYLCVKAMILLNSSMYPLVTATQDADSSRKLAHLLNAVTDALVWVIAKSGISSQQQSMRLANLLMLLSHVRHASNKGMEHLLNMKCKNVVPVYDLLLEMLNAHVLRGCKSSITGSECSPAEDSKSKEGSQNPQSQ
# Summary of the method: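 A UAS-controlled beta-lactamase reporter in ER-beta-UAS-bla HEK293T cells reports receptor activation. Compounds act for 16 hr at 37C in 2% charcoal-stripped serum, and a FRET substrate is read by fluorescence after 2 hours.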
# [2] = qHTS assay to identify small molecule agonists of the androgen receptor (AR) signaling pathway in the presence of an antagonist - cell viability counter screen (AID 1259379); note: nearly all actives have a fitted effect of over 25% in size; note: potency is the fitted concentration of half-maximal effect
# Summary of the method: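 MDA-kb2 cells (MMTV-luciferase, AR/GR), 3,000/well, 5 h attachment, then 3.0 µM nilutamide (final) and compounds at 15 concentrations. Viability by CellTiter-Fluor fluorescence after 16 h at 37 °C, 0% CO2, in the reporter wells.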
# [3] = qHTS assay to identify small molecule antagonists of the estrogen receptor beta (ER-beta) signaling pathway - cell viability counter screen (AID 1259382); note: nearly all actives have a fitted effect of over 55% in size; note: potency is the fitted concentration of half-maximal effect
# Summary of the method: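 ER-beta-UAS-bla HEK293T cells in 2% charcoal-stripped FBS medium, treated with compound plus 1 nM 17-beta-estradiol for 16 h at 37C. Viability read by CellTiter-Glo luminescence after 30 min at room temperature in the same wells.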
# [4] = qHTS assay to identify small molecule agonists or antagonists of the thyroid stimulating hormone receptor (TSHR) signaling pathway - wild type cell line counter screen (AID 1259384; calls by dose curve)
# Summary of the method: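 Counter screen in untransfected Hek293: compounds (15-point titration, triplicate) plus phosphodiesterase inhibitor Ro20-1724 added after 18 h plating; 30 min RT. Intracellular cAMP via competitive d2/cryptate immunoassay, 1 h incubation.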
# [5] = target: Thyrotropin receptor (Homo sapiens) (UniProt P16473); test: qHTS assay to identify small molecule antagonists of the thyroid stimulating hormone receptor (TSHR) signaling pathway (AID 1259385; calls by dose curve; note: nearly all actives have a fitted effect of over 20% in size)
# Sequence of Thyrotropin receptor (Homo sapiens) (P16473 whole entry, looked up): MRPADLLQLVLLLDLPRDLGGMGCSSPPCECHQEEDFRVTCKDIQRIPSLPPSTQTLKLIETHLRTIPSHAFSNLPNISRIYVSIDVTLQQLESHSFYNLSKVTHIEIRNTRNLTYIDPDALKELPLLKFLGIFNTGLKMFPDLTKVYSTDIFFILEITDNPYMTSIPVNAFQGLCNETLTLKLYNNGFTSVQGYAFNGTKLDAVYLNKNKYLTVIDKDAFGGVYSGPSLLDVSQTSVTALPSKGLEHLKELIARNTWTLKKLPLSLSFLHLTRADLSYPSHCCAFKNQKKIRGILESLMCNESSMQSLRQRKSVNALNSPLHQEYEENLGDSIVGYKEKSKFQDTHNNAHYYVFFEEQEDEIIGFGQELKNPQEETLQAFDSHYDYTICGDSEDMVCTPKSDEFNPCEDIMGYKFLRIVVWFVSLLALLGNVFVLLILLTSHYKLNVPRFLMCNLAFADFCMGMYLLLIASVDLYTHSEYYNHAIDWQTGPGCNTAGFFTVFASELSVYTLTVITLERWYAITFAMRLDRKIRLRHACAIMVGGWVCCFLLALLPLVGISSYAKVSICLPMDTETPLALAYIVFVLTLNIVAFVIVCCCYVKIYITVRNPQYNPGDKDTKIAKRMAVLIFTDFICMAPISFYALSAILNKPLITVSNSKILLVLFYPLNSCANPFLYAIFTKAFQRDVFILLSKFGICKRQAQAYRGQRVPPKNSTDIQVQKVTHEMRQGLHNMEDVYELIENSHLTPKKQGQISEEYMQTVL
# Summary of the method: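 Antagonist mode: compound-treated TSHR-expressing HEK293 cells were stimulated with 1.5 ng/mL TSH (final) in presence of Ro20-1724 for 30 min at RT. HTRF cAMP detection after 1 h; each compound tested at 15 concentrations, triplicate.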
# [6] = qHTS assay to identify small molecule agonists of the estrogen receptor beta (ER-beta) signaling pathway - cell viability counter screen (AID 1259380); note: nearly all actives have a fitted effect of over 30% in size; note: potency is the fitted concentration of half-maximal effect
# Summary of the method: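 ER-beta-UAS-bla HEK293T cells in medium with 2% charcoal-stripped FBS, pre-incubated 6 hr, then treated 16 hr at 37C. Cytotoxicity read in the same wells by CellTiter-Glo luminescence after 30 min at room temperature.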
# [7] = target: Androgen receptor (Homo sapiens) (UniProt P10275); test: qHTS assay to identify small molecule agonists of the androgen receptor (AR) signaling pathway in the presence of an antagonist (AID 1259381; calls by dose curve; note: nearly all actives have a fitted effect of over 15% in size; note: potency is the fitted concentration of half-maximal effect)
# Sequence of Androgen receptor (Homo sapiens) (P10275 whole entry, looked up): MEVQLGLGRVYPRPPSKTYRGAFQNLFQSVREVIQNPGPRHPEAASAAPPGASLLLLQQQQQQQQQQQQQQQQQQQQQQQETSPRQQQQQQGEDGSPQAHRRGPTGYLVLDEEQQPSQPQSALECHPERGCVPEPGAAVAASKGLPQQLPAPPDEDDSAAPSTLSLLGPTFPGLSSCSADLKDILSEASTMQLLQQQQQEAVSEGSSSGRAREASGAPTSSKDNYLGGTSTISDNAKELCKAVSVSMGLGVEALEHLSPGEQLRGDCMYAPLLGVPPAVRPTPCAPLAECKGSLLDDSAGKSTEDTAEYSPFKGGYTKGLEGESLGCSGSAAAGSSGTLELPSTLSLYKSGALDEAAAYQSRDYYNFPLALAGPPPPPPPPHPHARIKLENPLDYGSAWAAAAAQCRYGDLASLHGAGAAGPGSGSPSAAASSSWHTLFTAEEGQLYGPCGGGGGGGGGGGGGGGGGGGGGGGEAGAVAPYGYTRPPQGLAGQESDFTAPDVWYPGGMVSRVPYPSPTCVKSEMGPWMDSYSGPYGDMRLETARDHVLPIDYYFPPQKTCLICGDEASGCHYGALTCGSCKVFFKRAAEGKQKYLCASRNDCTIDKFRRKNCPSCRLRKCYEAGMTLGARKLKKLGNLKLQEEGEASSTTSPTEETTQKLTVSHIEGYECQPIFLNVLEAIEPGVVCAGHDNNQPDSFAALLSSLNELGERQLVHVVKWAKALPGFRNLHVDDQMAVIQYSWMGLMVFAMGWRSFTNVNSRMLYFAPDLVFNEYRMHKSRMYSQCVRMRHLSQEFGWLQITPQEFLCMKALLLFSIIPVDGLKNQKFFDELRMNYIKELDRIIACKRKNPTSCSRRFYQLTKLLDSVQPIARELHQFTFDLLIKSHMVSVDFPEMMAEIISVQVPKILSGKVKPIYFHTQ
# Summary of the method: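 MDA-kb2 cells carrying MMTV-luciferase (AR/GR responsive), 3,000 cells/well, co-treated with 3.0 uM nilutamide final. Compounds at 15 concentrations, 16 hr at 37C without CO2. Luciferase luminescence read after 30 min with ONE-Glo.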
# [8] = target: Estrogen receptor (Homo sapiens) (UniProt P03372); test: qHTS assay to identify small molecule agonists of the estrogen receptor alpha (ER-alpha) signaling pathway in the presence of an antagonist (AID 1259383; calls by dose curve; note: top concentration of the series differs between compounds; nearly all actives have a fitted effect of over 15% in size)
# Sequence of Estrogen receptor (Homo sapiens) (P03372 whole entry, looked up): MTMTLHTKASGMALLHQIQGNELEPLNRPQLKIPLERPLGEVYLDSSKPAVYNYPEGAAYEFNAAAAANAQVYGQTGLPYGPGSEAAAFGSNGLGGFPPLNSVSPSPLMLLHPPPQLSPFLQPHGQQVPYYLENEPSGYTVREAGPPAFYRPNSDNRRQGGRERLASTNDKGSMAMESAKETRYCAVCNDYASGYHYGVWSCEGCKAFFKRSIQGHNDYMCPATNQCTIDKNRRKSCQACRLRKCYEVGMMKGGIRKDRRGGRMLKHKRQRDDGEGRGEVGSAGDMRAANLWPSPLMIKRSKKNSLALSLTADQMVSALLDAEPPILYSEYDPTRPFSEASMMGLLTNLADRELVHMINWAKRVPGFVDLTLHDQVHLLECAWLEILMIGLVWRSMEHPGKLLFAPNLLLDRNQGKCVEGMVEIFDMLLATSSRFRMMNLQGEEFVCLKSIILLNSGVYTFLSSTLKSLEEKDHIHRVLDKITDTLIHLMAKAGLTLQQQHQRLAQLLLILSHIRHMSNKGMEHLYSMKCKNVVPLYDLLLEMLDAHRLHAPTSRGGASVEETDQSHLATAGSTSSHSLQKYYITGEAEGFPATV
# Summary of the method: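 VM7Luc4E2 cells express endogenous full-length ER-alpha with an ERE-luciferase reporter and were hormone-deprived for 5 days. Compounds at 15 concentrations were added with 10.0nM ICI-182,780 for 22hr at 37C. Luminescence was read with ONE-Glo.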
SMILES,Potency [1],Potency [2],Potency [3],outcome [4],Potency [5],Potency [6],Potency [7],Potency [8]
Cc1ccc(S)cc1,inactive,inactive,inactive,inactive,inactive,–,–,–
COCc1c(C(C)C)nc(C(C)C)c(/C=C/[C@@H](O)C[C@@H](O)CC(=O)O)c1-c1ccc(F)cc1,–,inactive,–,inactive,inactive,298 nM (active) and 1.08 µM (active),inactive,–
O=C1OCCN1/N=C/c1ccc([N+](=O)[O-])o1,inactive,inactive,inactive,inactive,inactive,–,–,inactive
O=C(CS)OCCOC(=O)CS,inactive,inactive,inactive,inactive,inactive,30.6 µM (active),–,–
C[C@@H]1C[C@H]2[C@@H]3CCC4=CC(=O)C=C[C@]4(C)[C@@]3(F)[C@@H](O)C[C@]2(C)[C@H]1C(=O)CO,inactive,inactive,inactive,inactive,inactive,–,–,–
O=C(CCCN1CCC(O)(c2ccc(Br)cc2)CC1)c1ccc(F)cc1,inactive,inactive,–,inactive,–,23.7 µM (active),–,inactive
CO[Si](C)(OC)OC,inactive,inactive,inactive,inactive,inactive,inactive,–,inactive
CCc1c2c(nc3ccc(OC(=O)N4CCC(N5CCCCC5)CC4)cc13)-c1cc3c(c(=O)n1C2)COC(=O)[C@]3(O)CC,inactive,inactive,inactive,inactive,–,inactive,–,inactive
C(=C\c1ccccc1)/CN1CCN(C(c2ccccc2)c2ccccc2)CC1,inactive,inactive,–,inactive,–,–,–,–
Cc1oc(C)c(C(=O)Nc2ccccc2)c1C,–,–,inactive,–,–,–,–,–
O=C(c1ccc(O)cc1)c1ccc(Cl)cc1,–,–,inactive,–,–,inactive,–,–
CC(=O)[C@H]1CC[C@H]2[C@@H]3C[C@H](C)C4=CC(=O)CC[C@]4(C)[C@H]3[C@@H](O)C[C@]12C,inactive,inactive,inactive,inactive,–,–,0.0841 µM (active),–
C/C=C/C=C/CCCCCCCO,–,inactive,inactive,inactive,inactive,–,–,inactive
C=CCOC(=O)/C=C\C(=O)OCC=C,–,inactive,inactive,inactive,inactive,inactive,inactive,–
CC1CC(=O)NN=C1c1ccc(NCC(C)(C)NCC(O)COc2cc(Cl)ccc2C#N)cc1 (centres undefined),inactive,inactive,inactive,inactive,inactive,–,–,–
CNC(=S)NC,–,inactive,–,inactive,inactive,13.7 µM (active),inactive,inactive
O=C(Nc1ccc([N+](=O)[O-])cc1)Nc1ccc([N+](=O)[O-])cc1,inactive,–,inactive,inactive,–,–,–,–
CCOC(=O)[C@@H](C)Oc1ccc(Oc2nc3ccc(Cl)cc3o2)cc1,inactive,inactive,inactive,–,–,–,inactive,–

SMILES,Potency [1],Potency [2],Potency [3],outcome [4],Potency [5],Potency [6],Potency [7],Potency [8]
NC(=O)N(O)[C@@H]1C=C[C@H](Oc2cccc(Oc3ccc(F)cc3)c2)C1,inactive,–,inactive,inactive,inactive,inactive,–,–
NC(=O)Nc1ccc(Cl)c(Cl)c1,–,inactive,inactive,inactive,inactive,–,–,–
CCCCC/C(=C\c1ccccc1)CO,inactive,inactive,inactive,inactive,inactive,–,–,–
CCCCCCCCSCCO,–,inactive,inactive,inactive,inactive,inactive,inactive,–
COc1cc2c(N3CCN(C(=O)Nc4ccc(OC(C)C)cc4)CC3)ncnc2cc1OCCCN1CCCCC1,–,–,inactive,inactive,inactive,18.8 µM (active),inactive,inactive
Cc1nc2ccccn2c(=O)c1CCN1CCC(C(=O)c2ccc(F)cc2)CC1,inactive,inactive,inactive,–,–,–,–,inactive
CCCOc1ccc(S(=O)(=O)N2CCN(CC)CC2)cc1-c1nc2c(CC)n(Cc3ccccn3)nc2c(=O)[nH]1,–,inactive,inactive,inactive,–,inactive,–,–
N#C/C(=C1/SC[C@@H](c2ccc(Cl)cc2Cl)S1)n1ccnc1,inactive,–,inactive,inactive,–,inactive,–,–
CN(C)CCOC1=Cc2ccccc2Sc2ccc(Cl)cc21,–,inactive,–,inactive,–,26.6 µM (active),–,inactive
CCCC1C(CC)=CC(CC)=CN1c1ccccc1 (centres undefined),inactive,48.6 µM (active),inactive,inactive,inactive,inactive,–,–
C[C@]12CCC(=O)C=C1C=C[C@@H]1[C@@H]2CC[C@@]2(C)[C@H]1CC[C@@]21CCC(=O)O1,inactive,inactive,inactive,inactive,inactive,inactive,–,inactive
Nc1ccc(C(=O)OCCCOC(=O)c2ccc(N)cc2)cc1,–,inactive,–,–,–,17.2 µM (active),–,–
OC(CCCN1CCCCC1)(c1ccccc1)c1ccccc1,–,inactive,inactive,inactive,inactive,inactive,inactive,inactive
CC1(C)C2=CCCC(C)(C)[C@]23CC[C@H]1C3,–,inactive,–,inactive,inactive,–,inactive,–
O=C(OCCOCCO)c1ccccc1Nc1cccc(C(F)(F)F)c1,–,inactive,inactive,inactive,inactive,inactive,–,inactive
O=C(CCCCCCC(=O)Nc1ccccc1)NO,–,inactive,1.19 µM (active),inactive,inactive,2.66 µM (active),–,inactive
COc1ccccc1N=Nc1c(S(=O)(=O)O)cc2cc(S(=O)(=O)O)cc(NC(C)=O)c2c1O,inactive,25.7 µM (active),inactive,–,–,inactive,–,–
